CYP2C9 inhib: blocks human cytochrome P450 2C9. AID 777. inhibition, % at 5 µM. CYP2C9 Supersomes, luciferin-H conversion, luminescence. P11712. 96,000 compounds, 20% hits;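 active means blocking of liver enzyme CYP2C9 beyond about 50% at 5 µM, limit read from the data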
Cav32 inh: inhibitors of human Cav3.2 T-type calcium channel; AID 449739; 100,000 compounds, 4% hits; B-score at 10 µM; O95180; Cav3.2-expressing cells, Fluo-4 calcium fluorescence FDSS; hits give low values;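 active means single-dose well whose peak fluorescence ratio is a statistical outlier from its plate by either plate-standardised score or position-corrected B-score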
CYP2C9 activ: activators of human CYP2C9; P11712; recombinant CYP2C9, luciferin-H conversion, luminescence; hits give high values; factor 1 = untreated enzyme, 0 = blocked; activation factor at 5 µM; 96,000 compounds, 1.4% hits; AID 1024;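 active means activation factor of 2 or more for CYP2C9 at a 5 µM dose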
CYP2C19 activ: activators of human cytochrome P450 2C19; activation factor at 5 µM; P33261; recombinant CYP2C19, luciferin-H EGE luminescence; hits give high values; 0 = fully inhibited enzyme, 1 = untreated enzyme; 96,000 tested, under 10 active;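 active means activation factor of at least 2 at 5 µM in the primary screen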
Target sequence (P33261 whole entry, looked up): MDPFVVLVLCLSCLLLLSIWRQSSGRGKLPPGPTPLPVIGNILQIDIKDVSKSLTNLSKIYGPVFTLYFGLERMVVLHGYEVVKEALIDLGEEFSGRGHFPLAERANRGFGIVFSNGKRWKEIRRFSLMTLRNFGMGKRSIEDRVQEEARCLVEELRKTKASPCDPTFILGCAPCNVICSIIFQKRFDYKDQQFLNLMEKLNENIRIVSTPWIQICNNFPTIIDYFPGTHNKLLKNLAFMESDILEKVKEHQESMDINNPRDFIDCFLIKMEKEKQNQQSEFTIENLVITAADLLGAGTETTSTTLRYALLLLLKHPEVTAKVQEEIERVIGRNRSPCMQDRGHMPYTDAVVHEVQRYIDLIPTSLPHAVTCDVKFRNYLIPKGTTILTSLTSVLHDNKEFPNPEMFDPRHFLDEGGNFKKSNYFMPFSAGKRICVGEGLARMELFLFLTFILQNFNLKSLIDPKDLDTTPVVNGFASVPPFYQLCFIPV
CYP2C19 inhib: human CYP2C19 inhibition; inhibition, % at 5 µM; 96,000 compounds, 21% hits; AID 778; P33261; CYP2C19 Supersomes, luciferin-H EGE luminescence, 30 min;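 active means CYP2C19 inhibition above a set limit at 5 µM in the primary screen, cut at about 50% in these data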
Each line names hits and unclear results; the compound was inactive in the other large screens. Most compounds without a hit are left out; they make up all but 27% or so of the library.

CC(Sc1nc(-c2ccccc2)cc(C(F)(F)F)n1)C(=O)Nc1sc2c(c1C#N)CCC2 (stereo unspecified)	CYP2C9 inhib 64
COc1cccc(CNC(=O)Cn2cc3c(n2)CCCCC3)c1	CYP2C9 activ 2.4, CYP2C19 inhib 92
O=[N+]([O-])c1ccc2c(c1Nc1ccccc1)=NC1(CCCCC1)N=2	CYP2C9 inhib 53
O=C(Nc1ccccc1)C1=C[C@H](c2ccc(Br)cc2)C[C@H](OCc2ccc(CO)cc2)O1	none (no result: CYP2C9 inhib, CYP2C9 activ, CYP2C19 activ, CYP2C19 inhib)
COc1ccc(N2C(=O)CSC23C(=O)N2c4c(cccc43)C(C)=CC2(C)C)cc1 (stereo unspecified)	CYP2C9 inhib 80, CYP2C19 inhib 98
COC(=O)C(C(=O)Nc1cc(C)on1)C1CCCCCC1 (stereo unspecified)	CYP2C9 inhib 52, CYP2C19 inhib 64
CCOC(=O)C(C(=O)Nc1ccc(C)cc1)C1CCCCC1 (stereo unspecified)	CYP2C9 inhib 56, CYP2C19 inhib 79
O=C(NCC(=O)N(CC1CCCO1)C1(C(=O)NC2CCCCC2)CCCCC1)c1ccccc1 (stereo unspecified)	none (no result: Cav32 inh)
O=C1c2ccsc2SCCN1Cc1ccc(Cl)cc1Cl	Cav32 inh -4.58, CYP2C19 inhib 53.2
CN(C(=O)CSC1=Nc2ccccc2C2=NC(c3ccccc3)C(=O)N12)C1CCCCC1 (stereo unspecified)	none
O=C(Nc1nc(-c2cccs2)cs1)c1ccc(S(=O)(=O)N2CCCCC2)cc1	CYP2C9 inhib 60, Cav32 inh -6.1
CCOC(=O)CSc1nc(C)cc(=O)[nH]1	none
COc1ccc(C2=NOC(C(=O)NCc3ccco3)C2)cc1 (stereo unspecified)	none
CCn1c(SCC(=O)Nc2ccc(S(=O)(=O)Nc3ccccn3)cc2)nnc1-c1ccncc1	CYP2C9 inhib 95, CYP2C19 inhib 60
COc1c(C(O)CC(C)C)ccc2c1C(=O)OCc1cc(C)cc(O)c1O2 (stereo unspecified)	none (no result: CYP2C9 inhib, CYP2C9 activ, CYP2C19 activ, CYP2C19 inhib)
COc1ccc(NC(=O)CCN2CCN(S(=O)(=O)c3cc(Cl)ccc3OC)CC2)cc1	CYP2C9 inhib 65, CYP2C19 inhib 97 (no result: Cav32 inh)
CC(C)(C)OC(=O)NCCc1nnc(S(=O)(=O)Cc2ccc(Cl)cc2Cl)o1	CYP2C9 inhib 80, CYP2C19 inhib 77
CCS(=O)(=O)c1ccc2oc(SCC(=O)NC(C)C3CC4CCC3C4)nc2c1 (stereo unspecified)	none
O=C(NC1CCCCC1)C(c1ccc2ncccc2c1)N(Cc1ccccc1)C(=O)c1ccc2c(c1)OCCO2 (stereo unspecified)	CYP2C9 inhib 67, CYP2C19 inhib 80
O=C(c1cccs1)N1CCN(C2CCCCC2)CC1	none
CC(C)[C@H](NC(=O)OC(C)(C)C)c1nnc(SCc2cccc(F)c2)o1	none
CCOc1ccc2nc(NC(=O)c3ccoc3C)sc2c1	CYP2C9 inhib 85.0, CYP2C19 inhib 99.5
CCCc1nc(SCC(=O)c2ccc(OC)cc2)c2c(=O)n(C)c(=O)n(C)c2n1	none (no result: Cav32 inh)
CCS(=O)(=O)c1ccc2c(c1)N(S(C)(=O)=O)CC(C(=O)NC1CC1)O2 (stereo unspecified)	none
CSCC[C@H](NC(=O)OC(C)(C)C)c1nnc(SCC(=O)N(C)C)o1	none
Cc1cc(C(=O)CSc2nnc(N)s2)c(C)n1CCc1ccc(Cl)cc1	CYP2C9 inhib 79, Cav32 inh -4.9, CYP2C19 inhib 89
COc1ccc(OC)c2[nH]c(=O)c(CCNC(=O)c3cc4ccccc4o3)cc12	CYP2C19 inhib 63
O=C(NCc1ccccc1)C(c1cccnc1)N(Cc1ccco1)C(=O)c1ccccn1 (stereo unspecified)	none
Cc1nn(C)c(C)c1NC(=O)CCSc1nc(-c2ccco2)cc(C(F)(F)F)n1	CYP2C9 inhib 60
CCC(c1nc2ccccc2c(=O)n1CCN1CCOCC1)N1C(=O)c2ccccc2C1=O (stereo unspecified)	none
O=S(=O)(NCC1CCCO1)c1cc(Br)c(Br)s1 (stereo unspecified)	CYP2C9 activ 2, CYP2C19 inhib 66 (no result: Cav32 inh)
Cc1ccc(Cl)cc1N1CCN(Cc2nnnn2Cc2ccco2)CC1	CYP2C9 inhib 93, Cav32 inh -6.7, CYP2C19 inhib 77
O=C(Nc1ccc(Cl)cc1)Nc1ccc2c(c1)N1CCN=C1S2	CYP2C9 inhib 66.9
O=C1C(Cl)=C(N2CCN(Cc3ccccc3)CC2)C(=O)N1c1ccccc1	none
Cc1cccc(N2CCN(C(=O)c3ccc(NS(=O)(=O)c4c(C)noc4C)cc3)CC2)c1C	CYP2C9 inhib 96, Cav32 inh -7.2
CCCn1nc([N+](=O)[O-])c(C(C#N)c2nc3ccccc3s2)c(Cl)c1=O (stereo unspecified)	CYP2C9 inhib 98.6, Cav32 inh -4.37
CCOc1ccccc1NC(=O)CSc1nnc(-c2cnccn2)n1CC	CYP2C19 inhib 87.7
CN1C(=O)C2(N=c3ccccc3=N2)c2ccccc21	CYP2C9 inhib 80
Cc1cc2nc(SCC(=O)N(C)C)c3c(c2cc1C)CCCC3	none
COC(C[C@H](O)C[C@H](O)[C@H](C)OCc1ccccc1)OC	none (no result: CYP2C9 inhib, CYP2C9 activ, CYP2C19 activ, CYP2C19 inhib)
O=C(NCc1ccco1)Nc1ccc2snnc2c1	CYP2C9 inhib 86, CYP2C19 inhib 83
Cc1ccc(N(CC(=O)N/N=C/c2ccco2)S(=O)(=O)c2ccccc2)cc1	none
N#Cc1c(-c2ccco2)nc(SCC(=O)Nc2ccc(S(N)(=O)=O)cc2)[nH]c1=O	CYP2C9 inhib 50 (no result: Cav32 inh)
O=C(CCn1nnc(-c2cccs2)n1)NCc1ccccc1Cl	CYP2C9 inhib 64.7

Screening results: PubChem, several laboratories
